# Data reported in PubChem BioAssay (NCI).
# This is part of a sample that, as a whole, favours compounds with a hit. Of some 79,000 tested, about 15% had one in any assay. Values without a mark were called inactive. The source made the active and inactive calls. No stated cut-off is given here; in the data, active means growth inhibition above about 70%; inactive means the rest.
# Experiment: NCI Yeast Anticancer Drug Screen. Data for the sgs1 strain (AID 173);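 further: 0% = growth of vehicle-only control cultures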
# Settings: S. cerevisiae sgs1 mutant, at 11.0 µM, stronger effect = higher value
# Method in brief: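 Strain with an altered DNA repair or cell cycle pathway exposed to compound. Growth then measured. Value = inhibition versus vehicle control.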
row,Structure (SMILES),growth inhibition
1,CN(C)c1ccc(C2CC(C)(O)Oc3cc4c(cc32)OCO4)cc1 (configuration not stated),23%
2,O=P(NC1CCCCC1)(OCc1ccccc1)OCc1ccccc1,0%
3,COc1oc(C(=O)NC2CCCCC2)c(-c2ccc(Cl)cc2)c1S(=O)(=O)c1ccccc1,52%
4,C[Si](C)(C)/C=C/CCNC(C#N)c1ccccc1 (configuration not stated),42%
5,CCOc1ccc(NC(=O)C2=C(C)NC(C)=C(C(=O)Nc3ccc(OCC)cc3)C2c2cccc([N+](=O)[O-])c2)cc1,4%
6,CN(C)CCOC1(Cc2ccc(F)cc2)CCC(C(C)(C)C)CC1 (configuration not stated),18%
7,CC1(C)CC(=O)C(/C=N/c2nc(-c3ccccc3)cs2)=C(O)C1,26%
8,CC(=O)Nc1ccc2c(c1)Cc1cc(N=C3C=CC(=O)O3)ccc1-2,92% (active)
9,O=C1C=C(Cl)C(=O)C(c2ccc(Cl)cc2)=C1,66%
10,CNCCCNc1c2ccccc2nc2cccc([N+](=O)[O-])c12,92% (active)
11,CCCCCCCCCCCC(O)S(=O)(=O)O (configuration not stated),-12%
12,CC(C)OC(=O)c1ccc(CCc2cc(O)c(Br)cc2O)cc1,58%
13,CCc1cc(O)c(Cl)c(C)c1Cl,1%
14,C(=Nc1ccc(-c2cc(-c3ccccc3)nc3ccc4ccccc4c23)cc1)c1ccccc1,25%
15,CSc1nc(C)c(CCOC(C)=O)c(N=P(c2ccccc2)(c2ccccc2)c2ccccc2)n1,-4%
16,CS(=O)(=O)SCc1ccc([N+](=O)[O-])cc1,97% (active)

row,Structure (SMILES),growth inhibition
1,Cc1cc(-c2cc(C)c(O)c(C(C)(C)C)c2)cc(C(C)(C)C)c1O,-6%
2,Nc1cc(N)c(N=Nc2cccc3c(S(=O)(=O)O)cccc23)cc1N=Nc1cc([N+](=O)[O-])ccc1O,19%
3,Nc1ccc(F)cc1S,-14%
4,Brc1ccccc1-c1ncc(-c2ccccc2)o1,7%
5,COc1cc(C2SCC(=O)N2c2ccc(-c3ccc(-n4c(-c5ccccc5)nc5ccccc5c4=O)cc3)cc2)ccc1O (configuration not stated),0%
6,Nc1ncnc2c1ncn2C1OC(CO)CC1O (configuration not stated),25%
7,CCOC(=O)C1N=[N+](c2ccccc2)C(=O)/C1=C\n1c(=S)[nH]c2ccc([N+](=O)[O-])cc21 (configuration not stated),-9%
8,O=C(NNc1ccccc1)c1ccc(Cl)c(Cl)c1,-1%
9,Cc1ccc(CC2(OCCN(C)C)CCC(C(C)(C)C)CC2)cc1 (configuration not stated),41%
10,C[C@]12CC[C@H](O)CC1=CC[C@@H]1C2CC[C@]2(C)C(=O)NC(=O)CC12 (some centres not stated),90% (active)
11,CCCC/C=C/C(C)(C(=O)OCC)C(=O)OCC,3%
12,O=C(/C=C(/c1ccccc1)N1CCCCC1)c1ccccc1,3%
13,COc1c(O)c(C=O)c(Br)c(C=O)c1O,12%
14,Cc1ccc(Cl)cc1NC(=O)OCCN(C)C(=O)Nc1cc(Cl)ccc1C,-23%
15,Cc1nc2ccccc2nc1NNc1ccccc1,8%

# Same assay, conditions: S. cerevisiae sgs1 mutant, at 33.0 µM, stronger effect = higher value
row,Structure (SMILES),growth inhibition
1,CN(C)c1ccc(C2CC(C)(O)Oc3cc4c(cc32)OCO4)cc1 (configuration not stated),55%
2,O=P(NC1CCCCC1)(OCc1ccccc1)OCc1ccccc1,9%
3,COc1oc(C(=O)NC2CCCCC2)c(-c2ccc(Cl)cc2)c1S(=O)(=O)c1ccccc1,89% (active)
4,C[Si](C)(C)/C=C/CCNC(C#N)c1ccccc1 (configuration not stated),31%
5,CCOc1ccc(NC(=O)C2=C(C)NC(C)=C(C(=O)Nc3ccc(OCC)cc3)C2c2cccc([N+](=O)[O-])c2)cc1,44%
6,CN(C)CCOC1(Cc2ccc(F)cc2)CCC(C(C)(C)C)CC1 (configuration not stated),56%
7,CC1(C)CC(=O)C(/C=N/c2nc(-c3ccccc3)cs2)=C(O)C1,63%
8,CC(=O)Nc1ccc2c(c1)Cc1cc(N=C3C=CC(=O)O3)ccc1-2,99% (active)
9,O=C1C=C(Cl)C(=O)C(c2ccc(Cl)cc2)=C1,98% (active)
10,CNCCCNc1c2ccccc2nc2cccc([N+](=O)[O-])c12,92% (active)
11,CCCCCCCCCCCC(O)S(=O)(=O)O (configuration not stated),6%
12,CC(C)OC(=O)c1ccc(CCc2cc(O)c(Br)cc2O)cc1,61%
13,CCc1cc(O)c(Cl)c(C)c1Cl,44%
14,C(=Nc1ccc(-c2cc(-c3ccccc3)nc3ccc4ccccc4c23)cc1)c1ccccc1,36%
15,CSc1nc(C)c(CCOC(C)=O)c(N=P(c2ccccc2)(c2ccccc2)c2ccccc2)n1,-2%
16,CS(=O)(=O)SCc1ccc([N+](=O)[O-])cc1,99% (active)

row,Structure (SMILES),growth inhibition
1,Cc1cc(-c2cc(C)c(O)c(C(C)(C)C)c2)cc(C(C)(C)C)c1O,30%
2,Nc1cc(N)c(N=Nc2cccc3c(S(=O)(=O)O)cccc23)cc1N=Nc1cc([N+](=O)[O-])ccc1O,34%
3,Nc1ccc(F)cc1S,46%
4,Brc1ccccc1-c1ncc(-c2ccccc2)o1,50%
5,COc1cc(C2SCC(=O)N2c2ccc(-c3ccc(-n4c(-c5ccccc5)nc5ccccc5c4=O)cc3)cc2)ccc1O (configuration not stated),2%
6,Nc1ncnc2c1ncn2C1OC(CO)CC1O (configuration not stated),72% (active)
7,CCOC(=O)C1N=[N+](c2ccccc2)C(=O)/C1=C\n1c(=S)[nH]c2ccc([N+](=O)[O-])cc21 (configuration not stated),8%
8,O=C(NNc1ccccc1)c1ccc(Cl)c(Cl)c1,17%
9,Cc1ccc(CC2(OCCN(C)C)CCC(C(C)(C)C)CC2)cc1 (configuration not stated),82% (active)
10,C[C@]12CC[C@H](O)CC1=CC[C@@H]1C2CC[C@]2(C)C(=O)NC(=O)CC12 (some centres not stated),96% (active)
11,CCCC/C=C/C(C)(C(=O)OCC)C(=O)OCC,6%
12,O=C(/C=C(/c1ccccc1)N1CCCCC1)c1ccccc1,20%
13,COc1c(O)c(C=O)c(Br)c(C=O)c1O,53%
14,Cc1ccc(Cl)cc1NC(=O)OCCN(C)C(=O)Nc1cc(Cl)ccc1C,-15%
15,Cc1nc2ccccc2nc1NNc1ccccc1,16%
